# Screen size: about 52,000 compounds; about 1,700 (3.3%) were called active. This excerpt belongs to a sample that is enriched for actives. A number with no mark means an inactive call. Rule as the data show it: active = survival mostly below about 52% (no sharp cut-off); inactive = mostly above about 56%.
# System: Wild type
# Experiment: S. aureus survival, RN4220 and DeltatarO strains – OD600, teichoic acid synthesis inhibitors, primary screen (AID 463173)
# Conditions: S. aureus RN4220 wild type/DeltatarO growth, OD600, 18 h, active compounds read low, screened at 18.75 µg/mL (by protocol)
row,SMILES,survival
1,COc1cc(-c2ccno2)ccc1S(=O)(=O)N1CCN(c2ccccc2)CC1,71%
2,CC1CCc2nc3ncn(Cc4ccc(Cl)cc4)c(=O)c3cc2C1 (stereo not given),80%
3,Nc1nn(-c2ccccc2)nc1C(=O)OCc1ccccc1Br,-2% (active)
4,COC(=O)C(C)Sc1nc2c([nH]c3ccccc32)c(=O)n1-c1ccc(OC)cc1 (stereo not given),75%
5,COc1cc2ccccc2cc1C(=O)Nc1ccc2oc(-c3ccc(Cl)cc3)nc2c1,91%
6,Cc1nnc(N2C(=O)c3oc4ccccc4c(=O)c3C2c2ccc(F)cc2)s1 (stereo not given),79%
7,COC(=O)c1ccc(NC(=O)NC(C)c2c(-n3cccc3)sc(C)c2C)cc1 (stereo not given),89%
8,CCN1CCN(CCCNC(=O)c2cc3c(s2)-c2ccccc2OC3)CC1,84%
9,O=C(COc1ccc(F)cc1)Nc1cccc(OCc2cc(=O)n3ccccc3n2)c1,73%
10,COc1cccc(Nc2nc3ccccc3c3nncn23)c1,84%
11,CCCN1CCN(CCCNC(=O)c2ccc3c(c2)sc2nc(-c4ccc(OC)cc4)cn23)CC1,81%
12,COc1ccccc1N1CCN(C(c2ccccc2)c2nnc(-c3ccccc3Cl)o2)CC1 (stereo not given),0% (active)
13,O=C(Nc1ccccc1C(=O)OCc1cc(=O)n2ccsc2n1)c1ccccc1Cl,75%
14,CCC(C)NC(=O)C1CCN(S(=O)(=O)c2ccc3c(ccn3CC)c2)CC1 (stereo not given),0% (active)
15,CCn1c(CNC(=O)c2ccc(OC)cc2)nnc1SCC(=O)Nc1cccc(C)c1,119%
16,CSc1ccc(CNC(=O)c2ccc3c(c2)N(C)C(=O)C2CCCCN32)cc1 (stereo not given),83%
17,Cc1ccc(C)c(N2CCN(S(=O)(=O)c3cc(-c4cc(C)no4)ccc3C)CC2)c1,73%
18,CCOc1ccccc1NC(=O)c1ccc(F)c(S(=O)(=O)NCc2ccc3c(c2)OCO3)c1,63%
19,Cc1ccc2oc(-c3cc(NC(=O)c4ccco4)ccc3Cl)nc2c1,1% (active)
20,CCc1c(C)nc2nncn2c1NCc1ccccc1,86%
21,CCS(=O)(=O)c1nnnn1-c1ccccc1,1% (active)
22,CCOC(=O)c1c(-c2ccccc2)csc1NC(=O)c1nc(S(=O)(=O)CC)ncc1Cl,2% (active)
23,CCOC(=O)C1(C)C=C(Nc2cccc(C)c2)C(=O)N1c1ccccc1 (stereo not given),51%
24,COc1cccc(CNS(=O)(=O)c2cnc(N)nc2)c1,57%
25,CCOC(=O)C1CCN(c2c(C(=O)c3ccc(C)cc3)cnc3ccc(F)cc23)CC1,3% (active)

row,SMILES,survival
1,Cc1ccc(CN2CCCN(Cc3c(C)cc(C)cc3C)S2(=O)=O)cc1,63%
2,CCOC(=O)c1ccccc1NC(=O)c1cc2ccc3cccnc3c2[nH]1,121%
3,Cc1ccc(CNC(=O)CCSCc2ccccc2F)cc1,74%
4,CCC(=O)N1CCc2cc(S(=O)(=O)NC(Cc3ccccc3)C(=O)NCc3ccc(F)cc3)ccc21 (stereo not given),83%
5,CCN(CCCNC(=O)c1nn(-c2ccc(C)cc2)c(=O)c2c1c1ccccc1n2C)c1ccccc1,82%
6,O=C1CCSc2ccc(S(=O)(=O)Nc3ccc(Cl)c(C(F)(F)F)c3)cc2N1,81%
7,COc1ccc(-n2ccnc(NCc3ccccc3Cl)c2=O)cc1OC,71%
8,Cc1cc(=O)c2c(o1)CC(C)(C)CC2=O,110%
9,COc1ccc(-c2nc(-c3ccccc3)c(-c3ccc(O)cc3)[nH]2)cc1,3% (active)
10,Cc1cc(C)nc(NS(=O)(=O)c2ccc(NC(=O)c3ccccc3O)cc2)n1,127%
11,Clc1ccc(CNc2ccccn2)cc1,98%
12,Cc1ccc2nc(-c3ccccn3)c(Nc3ccc(F)cc3)n2c1,16% (active)
13,CCOC(=O)c1c(C)oc2ncnc(Nc3ccc(OCC)cc3)c12,72%
14,COc1ccc(NC(c2nnc(-c3ccccc3)o2)c2ccccc2F)cc1Cl (stereo not given),65%
15,CCOC(=O)Cn1nc(N2CCN(c3ccc(F)cc3)CC2)ccc1=O,73%
16,CCOC(=O)c1c(Nc2cccc(C(=O)OC)c2)nnc(-c2ccccc2)c1-c1ccccc1,19%
17,Oc1c(C(c2ccccc2)N2CCN(Cc3ccccc3)CC2)sc2nc(-c3ccco3)nn12 (stereo not given),10% (active)
18,COc1cccc(C2CC(=O)Nc3c2ccc(C)c3C)c1OC (stereo not given),87%
19,Cc1cccc(-n2c(SCC(=O)Nc3ccccc3Cl)nc3n[nH]c(C)c3c2=N)c1,72%
20,COc1ccc(-c2ccc(/C=N/NC(N)=O)o2)cc1,114%
21,CC(C)Cn1c(=O)c2ccccc2n2c(CCC(=O)N3CCN(c4ccccc4)CC3)nnc12,127%
22,COc1cccc(CNC(=O)c2ccc3c(c2)N(Cc2ccc(F)cc2Cl)C(=O)c2ccccc2S3)c1,19%
23,COc1ccc2sc(N(Cc3cccnc3)C(=O)c3ccco3)nc2c1,-4% (active)
24,CCOC(=O)c1ccc(NC(=O)C2CCCN(c3ccc(Sc4ccc(C)cc4)nn3)C2)cc1 (stereo not given),80%
25,COc1ccc(-c2nc(-c3ccccc3)c(-c3ccccc3)[nH]2)cc1Br,81%

row,SMILES,survival
1,Cc1ccc(CNC(=O)CN2C(=O)CCn3nc(-c4ccccc4)cc32)cc1,68%
2,CC(C)(C)n1nnnc1C(c1ccc2ncccc2c1)N1CCc2ccccc21 (stereo not given),111%
3,CCN1C(=O)c2ccccc2S(=O)c2ccc(C(=O)N3CCN(c4ccccc4)CC3)cc21 (stereo not given),83%
4,COc1ccccc1CNC(=O)c1cccn1-c1nnc(N2CCCC2)s1,81%
5,COc1cccc(Nc2sc(C(=O)c3ccc(Cl)cc3)c(N)c2C(=O)NCCc2ccc(OC)c(OC)c2)c1,75%
6,Cc1ccc(-c2nc(CCNC(=O)C(=O)Nc3ccc(F)cc3F)cs2)cc1,63%
7,O=C(CN1C=NS(=O)(=O)c2ccc(C(F)(F)F)cc21)Nc1cccc(C(F)(F)F)c1,76%
8,CCCN(C(=O)Cn1c(=O)oc2cc(Cl)ccc21)c1ccc(C(C)C)cc1,8% (active)
9,CCc1ccc(Cn2c(CNS(=O)(=O)c3ccc([N+](=O)[O-])cc3)nc3cccnc32)cc1,0% (active)
10,CCn1c(=O)n(-c2ccc3c(c2)OCO3)c2nc(-c3ccc(C(C)C)cc3)nc(C(N)=O)c21,130%
11,CCc1ccccc1NC(=O)CSc1nnc2ccc3ccccc3n12,80%
12,Cc1ccc(-n2nc(C)c(C(=O)NCCCN3CCN(c4ccc(F)cc4)CC3)c2-n2cccc2)cc1,101%
13,O=C(O)c1c(-c2ccccc2)oc2ccc(OCc3c(F)cccc3Cl)cc12,38%
14,CCC(C)Sc1oc(-c2ccco2)nc1S(=O)(=O)c1ccc(C)cc1 (stereo not given),-12% (active)
15,COc1ccc(-n2c(SCC(=O)c3ccccc3)nc3c([nH]c4ccccc43)c2=O)cc1,88%
16,Cc1ccc(Cl)cc1N1CCN(C(=O)CCS(=O)(=O)c2cc(Br)cc3c2N(C(=O)C2CC2)CC3)CC1,80%
17,Cc1ccc(C(=O)CSc2nc(-c3ccccc3)nc3c2CCCC3)cc1,55%
18,Cc1ccccc1OCC(=O)NCCN1CCCC1,113%
19,COc1ccc(Cn2ccc3nc(C)c(C(=O)Nc4ccc(OC(F)(F)F)cc4)cc3c2=O)cc1,90%
20,Cc1ccc(Cn2cc(S(=O)(=O)c3cccc(Cl)c3)c(=O)c3cc(F)c(N4CCOCC4)cc32)cc1,87%
21,Cc1ccc(-c2onc(C)c2C)cc1S(=O)(=O)NCc1ccco1,112%
22,CCCCn1c(SCC(=O)c2ccccc2)nc2sc3c(c2c1=O)CCCC3,62%
23,COc1ccccc1OC(C)C(=O)NCC1(N2CCOCC2)CCCCC1 (stereo not given),87%
24,COc1cc(OC)cc(-c2nc(-c3cccc(C)c3)no2)c1,-15% (active)
25,COc1ccc(-c2noc(-c3cccc(OC)c3OC)n2)cc1,-3% (active)

row,SMILES,survival
1,O=c1c(NCCc2ccc(Cl)cc2)nccn1-c1ccccc1,14% (active)
2,Cc1cc(F)ccc1S(=O)(=O)Nc1ccc2oc3c(c2c1)CC(C)CC3 (stereo not given),-6% (active)
3,CC(C)OC(=O)C1=C(N)OC2=C(C(=O)CCC2)C1c1ccccc1F (stereo not given),114%
4,COc1ccc(C2=C/C(=C/c3ccco3)C(=O)O2)cc1,117%
5,Cc1ccc2nc(N(CCCN(C)C)C(=O)c3ccc(Br)s3)sc2c1,90%
6,Brc1cccc(-c2nn(-c3ccccc3)c3c2cnc2cc4c(cc23)OCO4)c1,86%
7,Cc1ccccc1CNC(=O)c1cc2cc(S(=O)(=O)N3CCCCC3)ccc2n1C,66%
8,CCC1CN(C(=O)N2CCC(C(=O)NCCCc3ccccc3)CC2)c2cc(C)ccc2O1 (stereo not given),79%
9,O=C(Cn1c(=O)c2ccccc2n(CC(=O)Nc2ccc(F)cc2)c1=O)NCCc1ccccc1,127%
10,CN(C)CCNC(=O)c1ccc(-n2c(-c3ccccc3)cc3c2CCCC3)cc1,29%
11,CCN1CCN(c2cc(C)c3cc(NC(=O)c4cc(OC)c(OC)c(OC)c4)ccc3n2)CC1,73%
12,N#C/C(=C\c1ccc(F)cc1)c1nc(-c2ccc(-c3ccccc3)cc2)cs1,74%
13,CCOc1ccc(C(=O)NCCc2sc(-c3ccc(OC)c(OC)c3)nc2C)cc1,129%
14,Cc1ccc2c(c1)N(C(=O)N1CCC(C(=O)Nc3cccc(F)c3)CC1)CCO2,70%
15,CCC(CC)C(=O)Nc1cc(-c2cccc(C)c2)nn1-c1ccccc1,69%
16,O=C(Nc1cccc(C(=O)OCc2cc(=O)n3nc(C4CC4)sc3n2)c1)c1ccc(F)cc1,81%
17,O=C(NCc1cccnc1)c1cn(C2CC2)c2cc(N3CCN(C(=O)c4cccc(Cl)c4)CC3)c(F)cc2c1=O,0% (active)
18,CCCCN(Cc1ccccc1)C(=O)c1oc(=O)c2ccccc2c1-c1ccc(C)cc1,0% (active)
19,O=C(CCn1c(=O)c2ccccc2n(Cc2cccc(Cl)c2)c1=O)NCCc1ccccc1,74%
20,COc1ccc(NC(=O)c2nc(S(=O)(=O)Cc3ccc(C)cc3)ncc2Cl)cc1,81%
21,O=C(Nc1ccc(C(F)(F)F)cc1)C(Cc1ccccc1)n1cccc1 (stereo not given),-2% (active)
22,Cc1ccc(C)c(NC(=O)Cn2ncc3c([nH]c4ccccc43)c2=O)c1,45%
23,COC(=O)c1c(NC(=O)Cc2coc3cc(C)ccc23)sc2c1CCC2,106%
24,CC(=O)c1ccc(NC(=O)CCn2nc(C)c(S(=O)(=O)N3CCC(C)CC3)c2C)cc1,-6% (active)
25,CCC(C)NS(=O)(=O)c1ccc(N2CCCCS2(=O)=O)cc1 (stereo not given),135%
